Screening results from PubChem.
Shown are actives, neighbours in structure and some others; about 4.7% of the full set was active somewhere.
TRHR ag = agonists of human TRH receptor; P34981; TRHR cells, calcium flux fluo-8, FDSS agonist mode; activation, % at 2 µM; 360,000 tested, 0.18% active; note: 0% is about no effect
Target sequence (P34981 whole entry, looked up): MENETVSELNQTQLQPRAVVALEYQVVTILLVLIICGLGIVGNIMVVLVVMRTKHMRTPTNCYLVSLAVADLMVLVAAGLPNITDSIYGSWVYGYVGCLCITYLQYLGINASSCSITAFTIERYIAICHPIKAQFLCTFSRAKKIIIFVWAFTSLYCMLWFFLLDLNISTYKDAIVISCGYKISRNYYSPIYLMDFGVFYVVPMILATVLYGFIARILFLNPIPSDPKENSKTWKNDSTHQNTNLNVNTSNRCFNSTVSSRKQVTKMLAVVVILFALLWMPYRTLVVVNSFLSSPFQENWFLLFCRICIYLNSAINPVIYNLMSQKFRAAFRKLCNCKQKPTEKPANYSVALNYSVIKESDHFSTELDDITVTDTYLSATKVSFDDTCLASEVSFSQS
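Agonist-mode FDSS calcium read (Ex 480/Em 530, 1 s cycles) in 1536-well TRHR cells with fluo-8 dye, after 10-cycle baseline and 23 nL compound addition; TRH at EC20 (10 nM final) added afterwards for the enhancer phase.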
D1 antag = blocks dopamine activation of the human D1 receptor; HEK293 TREx D1 cells, calcium flux, dopamine EC80; hits give low values; activity change, negative = inhibition, % at 10 µM; 360,000 tested, 3.2% active; AID 504652; in the data active = activity change below about -30%; note: % is set by controls: 0 for no effect and ±100 for the full control effect
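After overnight tetracycline induction at 30 C, force-coupled D1 HEK293 cells took up a no-wash calcium dye at room temperature. Compounds were added and monitored 180 s, and the response to EC80 dopamine was then recorded.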
D1 potentiator = enhances dopamine response at the human D1 receptor; potentiation, % at 10 µM; P21728; 360,000 tested, 0.036% active; HEK293 TREx D1 cells, calcium flux, dopamine EC20 potentiation; in the data active = potentiation above about 30%; note: 0% is about no effect
D1 ag = activates the human D1 dopamine receptor; AID 504660; P21728; 360,000 tested, 1% active; HEK293 T-REx D1 cells, calcium flux, agonist mode; activation, % at 2 µM; note: 0% is about no effect
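Tetracycline-induced HEK293 TREx D1 cells, force-coupled to calcium signalling, were dye-loaded with a no-wash calcium kit. Compound was pin-added after a 10 s baseline. Fluorescence was read kinetically at 1 cycle/s for 180 s, with calcium rises flagged as agonism.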
TRHR PAM = allosterically enhances the human TRH receptor; P34981; TRHR cells, fluo-8 calcium fluorescence, EC20 TRH enhancement; enhancement, % at 2 µM; 360,000 tested, 0.66% active; AID 493056; in the data active = enhancement above about 30%; note: 0% is about no effect
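TRHR-expressing cells loaded with fluo-8 calcium dye were read kinetically (ex 480/em 530) during compound addition, then stimulated with an EC20 of TRH (10 nM final). Enhancement of the Gq-mediated intracellular calcium response was scored.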
Starred values were filed as active, the others as inactive; . = no result given; ! = not confirmed by another sample. Cut-off read from the data, not from the text of the source, unless noted: active = activation above about 30%; inactive = the rest.

SMILES	TRHR ag	D1 antag	D1 potentiator	D1 ag	TRHR PAM
Cc1nn(-c2ccc(N3CCCCC3)nn2)c(C)c1CCC(=O)NCc1ccccc1	-1	20	-3	0	1
O=S(=O)(c1ccc2[nH]c3c(c2c1)CCCC3)N1CCN(c2cccc(C(F)(F)F)c2)CC1	0	-4	-1	-1	0
CCC1(c2ccc(F)cc2)NC(=O)N(CC(=O)N2CCc3ccccc32)C1=O (centres undefined)	5	-15	.	58*	-3
CCSc1ccccc1C(=O)N1CCN(c2nc3ccccc3s2)CC1	-1	.	8	31*	6
O=C(/C=C/c1cccc(F)c1)NC1CCN(Cc2ccccc2)CC1	0	-45*	.	10	-5
CCCNC(=O)C1CCC(Cn2c(=O)c3sccc3n(Cc3cccc(OC)c3)c2=O)CC1 (centres undefined)	0	-3	-7	2	53*
Cc1ccc(NC(=O)N2CCc3cc(S(=O)(=O)N4CCC(C)CC4)ccc32)cc1F	0	-9	-4	0	3
CCCCC(CC(O)COCCC)c1n[nH]c(=S)n1-c1ccccc1 (centres undefined)	1	-45*	-2	5	-3
CCOc1ccc(N2CC(C(=O)N3CCCCCC3)CC2=O)cc1 (centres undefined)	0	2	4	0	5
CS(=O)(=O)N1CCc2cc(C(=O)NC3CC3)ccc21	0	-37*	-3	4	-7
Cc1cc(OCC(=O)Nc2cccc(S(=O)(=O)N3CCCC3)c2)ccc1Cl	1	-30*	2	23	0
C#CCn1c(/C=C/c2ccc(Cl)cc2)nc2ccccc21	-2	-36*	-3	6	-1
COc1ccc(CNC(C)CCc2ccccc2)cc1 (centres undefined)	0	1	-1	17	1
COc1cc(O)c(C(CCN2CCOCC2)c2ccc(N(C)C)cc2)c(OC)c1 (centres undefined)	0	17	-5	4	8
COc1ccccc1N(CC(=O)NCCSCc1ccc(Cl)cc1)S(C)(=O)=O	0	-58*!	-7	6	3
COc1ccccc1NC(=O)C1CCN(S(=O)(=O)c2ccc3c(c2)NC(=O)C(C)S3)CC1 (centres undefined)	1	-30*	-1	13	-1
Cc1nc(CC(=O)Nc2nc(-c3ccccc3)cs2)cs1	-1	-10	9	2	7
COc1ccc(N2CC(NC(=O)COc3cccc(C)c3)CC2=O)cc1OC (centres undefined)	0	.	0	33*	-5
CCOC(=O)Cn1c(=O)cc(C(F)(F)C(F)(F)F)c2c(C)nn(CC)c21	1	14	-1	1	-1
CCCN(Cc1nnc(-c2cccs2)o1)C(=O)CN1C(=O)NC2(CCCCC2)C1=O	0	1	2	1	10
COc1ccc(-c2cc(C)no2)cc1S(=O)(=O)N1CCN(c2ccc(C(C)=O)cc2)CC1	0	6	-5	2	2
CS(=O)(=O)N1CCC(Oc2ccccc2C(=O)N2CCCCC2CO)CC1 (centres undefined)	0	2	1	0	-11
COc1ccc(N(C)C(=O)c2cc3c(s2)-c2ccccc2OC3)c(OC)c1	-1	-40*	-9	2	-3
N#C/C(=C\c1cccs1)C(=O)Nc1ccccn1	3	-18	5	3	-1
CCOC(=O)c1cc2c(ccn2C)n1CC(=O)N1CCN(c2cccc(C(F)(F)F)c2)CC1	0	-38*	1	3	8
SMILES	TRHR ag	D1 antag	D1 potentiator	D1 ag	TRHR PAM
CCOC(=O)c1sc(NC(=O)Nc2ccccc2Cl)cc1C	1	-39*	-6	15	3
O=C(O)[C@@H]1CSC2(CCSC2)N1 (some centres undefined)	1	-10	6	3	3
COC(=O)c1cccc(NC(=O)CSc2nnc(-c3ccco3)o2)c1	0	-19	-5	1	-3
CCOc1cccc(CN2CCCC(N3CCN(c4cccc(Cl)c4)CC3)C2)c1O (centres undefined)	-1	1	0	3	-2
Cc1ccc(NC(=O)COc2ccc(C(=O)c3ccccc3)cc2)c(O)c1	-1	-30*	-10	11	-6
Cc1ccc(NC(=O)CN2C(=O)COc3ccc(S(=O)(=O)Nc4ccccc4)cc32)c(C)c1	0	4	1	3	-11
CCC(=O)Nc1ccc2c(c1)Cc1cc(NC(=O)CC)ccc1-2	-1	-7	-9	0	-6
CC(=O)c1ccc(NC(=S)N2CCN(c3cccc(Cl)c3)CC2)cc1	0	.	-7	5	-4
CCN(c1ccccc1)S(=O)(=O)c1ccc(Cl)c(C(=O)OCC(=O)NC(=O)C(C)C)c1	1	-34*	-1	4	0
